These results are taken from the supplement of paper PMC7411054.

Common to all, as to settings: treatment time: 24 h
Assay [1] relates to A549-ACTB-RAB5A. Put plainly: lowest phenotypically active concentration; higher = less potent. The procedure, abridged:
(§1)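 Fifteen reporter lines derived from A549, HepG2 and WPMY1 cells by gene editing, carrying BFP for segmentation plus GFP and RFP/FusionRed markers, were exposed to 0.3, 1, 3 or 9 µM for 24 h in four wells each and imaged live. Live-cell features from each well were normalised to solvent control wells. A well set counted as deviating when ≥3 of 4 wells lay beyond the 95th percentile of control Euclidean distances, and as reproducible when the median replicate Pearson correlation exceeded the 95th percentile of non-replicates. Phenotypic activity was assigned only when both criteria were met.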

In assay [2] the test system is A549-GM130-SQSTM1. The description is as above. The procedure, abridged:
as §1

Assay [3] relates to HepG2-ACTB-RAB5A. The assay is described as above. The method in brief:
as §1

Assay [4] has as its system HepG2-GM130-SQSTM1. The description is as above. The procedure, abridged:
as §1

Assay [5] deals with A549-ACTB-RAB5A. Put plainly: phenotypically active (imaging signature differs from DMSO and reproducible) at any of 0.3-9 uM (binary (1 = active, 0 = inactive)); higher = active. The procedure, abridged: as §1
For assay [6], the system named is A549-CANX-COX4. The description is as above. The procedure, abridged: as §1
The test system of assay [7] is A549-GM130-SQSTM1. The description is as above. The method in brief: as §1
Assay [8] deals with A549-TP53BP1-CLTA. The assay is described as above. The procedure, abridged: as §1
The test system of assay [9] is A549-TUBA1B-RELA. Described as above. The procedure, abridged: as §1
Assay [10] relates to HepG2-ACTB-RAB5A. Described as above. The procedure, abridged: as §1
For assay [11], the system named is HepG2-CANX-COX4. The description is as above. The method in brief: as §1
Assay [12] concerns HepG2-GM130-SQSTM1. Described as above. The method in brief:
as §1

The subject of assay [13] is HepG2-TP53BP1-CLTA. The assay is described as above. The method in brief:
as §1

The test system of assay [14] is HepG2-TUBA1B-RELA. The description is as above. The procedure, abridged:
as §1

In assay [15] the test system is WPMY1-ACTB-RAB5A. The description is as above. The method in brief:
as §1

Assay [16] concerns WPMY1-CANX-COX4. Described as above. The procedure, abridged: as §1
Assay [17] has as its system WPMY1-GM130-SQSTM1. Described as above. The procedure, abridged:
as §1

Assay [18] has as its system WPMY1-TP53BP1-CLTA. The description is as above. The procedure, abridged: as §1
The test system of assay [19] is WPMY1-TUBA1B-RELA. Described as above. The method in brief:
as §1

The subject of assay [20] is WPMY1-GM130-SQSTM1. In words: lowest phenotypically active concentration; higher = less potent. The method in brief: as §1

As for `COc1ccc(Cl)cc1NC(=O)Nc1cc(C)nc2ccccc12`, the “lowest phenotypically active concentration” value in assay [1], in assay [2], in assay [3] and in assay [4] was 3 µM throughout. In addition, the phenotypically active in [5] was 1 (active); in assay [6], 0 (inactive); in assay [7], 1 (active); in assay [8], 0 (inactive); in [9], 1 (active); in assay [10], 1 (active). Also, the phenotypically active in [11] was 1 (active); in [12] it was 1 (active); in assay [13] it was 1 (active); in [14] it was 1 (active); in [15] it was 0 (inactive); in [16], 0 (inactive). The phenotypically active in assay [17], in assay [18] and in [19] was 0 (inactive) throughout.
Take `Cn1c(=O)c2nc[nH]c2n(C)c1=O` [theophylline]: the “lowest phenotypically active concentration” value in [2] is 9 µM. In addition, the phenotypically active in [5] was 0 (inactive); in assay [6], 0 (inactive); in assay [7], 1 (active); in [8], 0 (inactive); in [9] it was 0 (inactive); in assay [10], 0 (inactive). Further, the phenotypically active in assay [11], in assay [12], in [13], in [14], in assay [15] and in assay [16] was 0 (inactive) each time. The phenotypically active in assay [17], in assay [18] and in [19] was 0 (inactive) throughout.
Regarding `CC(=O)S[C@@H]1CC2=CC(=O)CC[C@]2(C)[C@H]2CC[C@@]3(C)[C@@H](CC[C@@]34CCC(=O)O4)[C@H]12` [spironolactone], the “lowest phenotypically active concentration” value in assay [1] and in [20] was 9 µM throughout. Besides, the phenotypically active in assay [5] was 1 (active); in assay [6], 0 (inactive); in assay [7], 0 (inactive); in assay [8], 0 (inactive); in assay [9] it was 0 (inactive); in [10] it was 0 (inactive). The phenotypically active in assay [11], in [12], in assay [13], in [14], in [15] and in [16] was 0 (inactive) in each case. Moreover, the phenotypically active in assay [17] is 1 (active); in assay [18] it was 0 (inactive); in assay [19], 0 (inactive).
Turning to `Cc1cc(C(C)Nc2ccccc2)c2nc(N3CCOCC3)cc(=O)n2c1` (stereo not drawn), the “lowest phenotypically active concentration” value in [1], in assay [3] and in [20] was 9 µM each time. Also, the phenotypically active in assay [5] was 1 (active); in [6], 0 (inactive); in assay [7], 0 (inactive); in assay [8], 0 (inactive); in [9], 0 (inactive); in assay [10] it was 1 (active). The phenotypically active in [11] was 0 (inactive); in assay [12], 0 (inactive); in [13] it was 0 (inactive); in [14] it was 0 (inactive); in [15], 0 (inactive); in assay [16] it was 1 (active). Moreover, the figures for the phenotypically active in [17], in [18] and in assay [19] were 1 (active), 0 (inactive) and 0 (inactive), respectively.
Turning to `Cc1cccc(-c2n[nH]cc2-c2ccc(F)c(-c3cnn(CCO)c3)c2)n1`, the “lowest phenotypically active concentration” value in assay [1] and in assay [20] was 9 µM each time. In addition, the phenotypically active is 1 (active) in [5]; 0 (inactive) in [6]; 0 (inactive) in [7]; 0 (inactive) in assay [8]; 0 (inactive) in assay [9]; 0 (inactive) in [10]. For the same compound, the phenotypically active was 1 (active) in [11]; 0 (inactive) in [12]; 1 (active) in assay [13]; 0 (inactive) in assay [14]; 1 (active) in assay [15]; 1 (active) in assay [16]. In addition, the phenotypically active in assay [17], in [18] and in [19] was 1 (active) throughout.
Regarding `N=C(N)NC(=N)NCCc1ccccc1` [phenformin], the “lowest phenotypically active concentration” value in [2] turned out to be 9 µM. Also, the phenotypically active in assay [5] was 0 (inactive); in [6], 1 (active); in [7] it was 1 (active); in assay [8], 0 (inactive); in assay [9], 0 (inactive); in assay [10] it was 0 (inactive). Moreover, the phenotypically active in assay [11], in [12], in assay [13], in [14], in assay [15] and in assay [16] was 0 (inactive) throughout. Also, the phenotypically active in [17], in assay [18] and in assay [19] was 0 (inactive) each time.
